# According to the supplement of paper PMC8975748:
# Where a name gives a salt, the structure may show the parent alone.
# Tested on: Saccharomyces cerevisiae BY4741 SeMeCo community
# Experiment: z-score of subpopulation abundance vs DMSO median, subpopulation auxotrophic for H; higher = larger share of this subpopulation than in DMSO controls
# Settings: 10 µM; 24 h; SM minimal medium; subpopulation (auxotrophy): H
# Protocol: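 Fluorescent four-plasmid SeMeCo (self-establishing metabolically cooperating S. cerevisiae BY4741 community; plasmids pH-mRuby2, pL-mWasabi, pU-eCFP, pM-TagRFP657) was grown 24 h in minimal SM medium with each Selleck FDA-approved drug at 10 µM in 384-well plates. Cells were fixed and imaged by high-content confocal microscopy. For each auxotrophic subpopulation (and the prototroph), a z-score gives the deviation from the DMSO vehicle-control population median.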
row,Structure (SMILES),z-score of subpopulation abundance
1,CC1(C)S[C@@H]2[C@H](NC(=O)[C@H](N)c3ccc(O)cc3)C(=O)N2[C@H]1C(=O)O [Amoxicillin Sodium],-0.8
2,CN1CCC(=C2c3ccccc3CCc3sccc32)CC1 [Pizotifen Malate],-0.02
3,O=C1Cc2cc(CCN3CCN(c4nsc5ccccc45)CC3)c(Cl)cc2N1 [Ziprasidone HCl],0.97
4,NC(CO)(CO)CO [Trometamol],-0.42
5,Nc1nc2c(ncn2COCCO)c(=O)[nH]1 [Aciclovir],-0.28
6,C#C[C@]1(O)CC[C@H]2[C@@H]3CCC4=CC(=O)CC[C@@H]4[C@H]3C(=C)C[C@@]21CC [Etonogestrel],0.15
7,CS(=O)(=O)c1ccc([C@@H](O)[C@@H](CO)NC(=O)C(Cl)Cl)cc1 [Thiamphenicol],-0.3
8,CN1C(C(=O)Nc2ccccn2)=C(O)c2sc(Cl)cc2S1(=O)=O [Lornoxicam],-0.26
9,O=C1N=C(O)NC1(c1ccccc1)c1ccccc1 [Phenytoin Sodium],-0.03
10,C[C@@H](O)[C@H]1C(=O)N2C(C(=O)O)=C([C@H]3CCCO3)S[C@H]12 [Faropenem Sodium],0.32
11,C[C@](N)(Cc1ccc(O)c(O)c1)C(=O)O [Methyldopa],0.34
12,CCN(CC)CCOc1ccc2c(c1)C(=O)c1cc(OCCN(CC)CC)ccc1-2 [Tilorone dihydrochloride],0.18
13,"CCC(=O)Oc1ccc2c(c1)CCC1C2CCC2(C)C(OC(=O)CC)CCC12 (stereo not drawn) [Estradiol dipropionate(17-Beta-Estradiol-3,17-Dipropionate)]",-1.21
14,NC[C@H]1O[C@H](O[C@H]2[C@H](O)[C@@H](O[C@H]3O[C@H](CO)[C@@H](O)[C@H](N)[C@H]3O)[C@H](N)C[C@@H]2N)[C@H](N)C[C@@H]1O [Tobramycin],-1.81
15,CC(=O)NC[C@H]1CN(c2ccc(N3CCOCC3)c(F)c2)C(=O)O1 [Linezolid],-0.56
16,"CO[C@H]1C[C@@H]2CC[C@@H](C)[C@@](O)(O2)C(=O)C(=O)N2CCCC[C@H]2C(=O)O[C@H]([C@H](C)C[C@@H]2CC[C@@H](OP(C)(C)=O)[C@H](OC)C2)CC(=O)[C@H](C)/C=C(\C)[C@@H](O)[C@@H](OC)C(=O)[C@H](C)C[C@H](C)/C=C/C=C/C=C/1C [Ridaforolimus (Deforolimus, MK-8669)]",15.9
17,Cc1cc(NS(=O)(=O)c2ccc(N)cc2)no1 [Sulfamethoxazole sodium],-0.82
18,COC(=O)Nc1nc2cc([S+]([O-])c3ccccc3)ccc2[nH]1 (stereo not given) [Oxfendazole],0.08
19,Cc1ccc(C(=O)C(C)CN2CCCCC2)cc1 (stereo not given) [Tolperisone HCl],-0.79
20,Fc1ccc(C(c2ccc(F)cc2)N2CCN(C/C=C/c3ccccc3)CC2)cc1 [Flunarizine 2HCl],0.98

row,Structure (SMILES),z-score of subpopulation abundance
1,COc1cc(O)c(C(=O)Nc2nc(C(=O)NCCN(C(C)C)C(C)C)cs2)cc1OC [Acotiamide],0.24
2,CC[C@H](C)C(=O)O[C@H]1C[C@H](O)C=C2C=C[C@H](C)[C@H](CC[C@@H](O)C[C@@H](O)CC(=O)O)[C@H]21 [Pravastatin],0.39
3,CN1CCCN=C1/C=C/c1cccs1 [Pyrantel Pamoate],1.26
4,CCN(CC)CCNC(=O)c1cc(Cl)c(N)cc1OC [Metoclopramide],-0.88
5,O=C1OC(CN2CCOCC2)CN1/N=C/c1ccc([N+](=O)[O-])o1 (stereo not given) [Furaltadone HCl],-0.56
6,CO/N=C1\C[C@]2(C[C@@H]3C[C@@H](C/C=C(\C)C[C@@H](C)/C=C/C=C4\CO[C@@H]5[C@H](O)C(C)=C[C@@H](C(=O)O3)[C@]45O)O2)O[C@H](/C(C)=C/C(C)C)[C@H]1C [Moxidectin],1.63
7,Cn1cc(C(=O)[C@@H]2CCc3[nH]cnc3C2)c2ccccc21 [Ramosetron Hydrochloride],-0.29
8,N[C@@H]1CN(c2c(F)cc3c(=O)c(C(=O)O)cn([C@@H]4C[C@@H]4F)c3c2Cl)CC12CC2 [Sitafloxacin Hydrate],0.2
9,CCCN[C@H]1CCc2nc(N)sc2C1 [Pramipexole],-0.21
10,O=C(O)CCc1nc(-c2ccccc2)c(-c2ccccc2)o1 [Oxaprozin],-0.36
11,O=C(O[C@@H]1C[C@@H]2C[C@H]3C[C@H](C1)N2CC3=O)c1c[nH]c2ccccc12 [Dolasetron Mesylate],-0.55
12,NCCNc1ccc(NCCN)c2c1C(=O)c1ccncc1C2=O [Pixantrone Maleate],3.74
13,O=C1NC(=O)C(c2ccccc2)(c2ccccc2)N1 [Phenytoin],-0.22
14,CC1(C)[C@H](C(=O)O)N2C(=O)C[C@H]2S1(=O)=O [Sulbactam],-0.12
15,CC/C(=C(/CC)c1ccc(O)cc1)c1ccc(O)cc1 [Diethylstilbestrol],0.17
16,CO/N=C(\C(=O)N[C@@H]1C(=O)N2C(C(=O)O)=CCS[C@H]12)c1csc(N)n1 [Ceftizoxime],-0.86
17,O=C(CCCN1CC=C(n2c(=O)[nH]c3ccccc32)CC1)c1ccc(F)cc1 [Droperidol],-0.5
18,COc1cccc2c1C(=O)c1c(O)c3c(c(O)c1C2=O)C[C@@](O)(C(C)=O)C[C@@H]3O[C@H]1C[C@H](N)[C@H](O)[C@H](C)O1 [Daunorubicin HCl],0.44
19,CN(C)CCn1nnnc1SCC1=C(C(=O)O)N2C(=O)[C@@H](NC(=O)Cc3csc(N)n3)[C@H]2SC1 [Cefotiam hydrochloride],1.72
20,CCC[C@@H]1C[C@@H](C(=O)N[C@@H]([C@H]2O[C@H](SC)[C@H](O)[C@@H](O)[C@H]2O)[C@H](C)Cl)N(C)C1 [Clindamycin HCl],-0.08
